Screening data from PubChem.
Rce1 inh = blocks yeast Ras-converting enzyme | yeast membranes, quenched prenylated peptide cleavage fluorescence | calls only | 0.27% of 290,000 active;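 active = fall in fluorescence gain of 50% or more versus controls, with final raw signal at or below 3038400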
Target sequence (Q03530 whole entry, looked up): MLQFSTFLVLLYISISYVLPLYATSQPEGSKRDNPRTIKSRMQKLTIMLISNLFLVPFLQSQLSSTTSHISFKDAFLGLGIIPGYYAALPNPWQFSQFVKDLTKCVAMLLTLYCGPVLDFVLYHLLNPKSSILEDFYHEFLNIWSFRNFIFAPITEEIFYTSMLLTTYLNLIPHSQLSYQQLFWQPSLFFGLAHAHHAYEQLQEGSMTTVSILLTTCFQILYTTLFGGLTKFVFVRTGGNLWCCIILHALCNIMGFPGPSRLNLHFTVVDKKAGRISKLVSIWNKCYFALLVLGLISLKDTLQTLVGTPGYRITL
PfHsp90 set2 = inhibits growth of yeast expressing Plasmodium falciparum Hsp90; S. cerevisiae expressing PfHsp90, BacTiter-Glo ATP, 48 h; yeast lacking PDR1 and PDR3 efflux regulators; inhibition, % at 9.4 µM; 0.32% of 310,000 active;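 active = every replicate shows inhibition above about 80%, whatever the replicate mean, limit read from the data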
tim23-1 inh = inhibits growth of tim23-1 mutant yeast | S. cerevisiae tim23-1 growth, BacTiter-Glo luminescence, 24 h | inhibition, % at 20 µM | 1.3% of 330,000 active | AID 463212;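 active = growth inhibition of the mutant yeast at or above 50%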;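 note: temperature-sensitive mutant grown at 25 °C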
TIM10 inh = TIM10 yeast growth inhibition | S. cerevisiae TIM10 strain growth, BacTiter-Glo luminescence, 24 h | inhibition, % at 10 µM | 1.4% of 330,000 active | AID 463195;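 active = inhibition of 40% or more at the single tested concentration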;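 note: wild-type TIM10 isogenic control strain grown at permissive 25 °C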
tim10-1 inh = inhibits growth of tim10-1 mutant yeast | 2.2% of 330,000 active | AID 463190 | S. cerevisiae tim10-1 ts strain growth, BacTiter-Glo, 24 h | inhibition, % at 20 µM;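 active = inhibition of at least 40%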;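 note: mutant grown at 25 °C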
tim10-1 confirm = tim10-1 yeast growth inhibition, confirmed | 56% of 7,400 active | inhibition, % at 20 µM | shares compounds with tim10-1 inh | S. cerevisiae tim10-1 ts strain growth, BacTiter-Glo, 24 h;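 active = inhibition of yeast growth at or above a set limit in either of two repeat tests at 20 µM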;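 note: tim10-1 mutant grown at permissive 25 °C to find synthetic lethal compounds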
Numbers stand for hits; n = inactive; x = no result shown. Sampled rows, rich in hits. Any-hit rate of the full collection: about 3.7%.

SMILES | Rce1 inh | PfHsp90 set2 | tim23-1 inh | TIM10 inh | tim10-1 inh | tim10-1 confirm
Cc1sc2nc(SCc3nc4ccccc4[nH]3)n(Cc3ccco3)c(=O)c2c1C | n | n | n | n | 52.2 | 34.8
CCC1CCCCN1c1nc(-c2ccncc2)nc2ccccc12 (configuration not stated) | n | n | n | n | 50 | 38
Cc1c(C(=O)O)sc(S(=O)(=O)N2CCN(C(=O)CC(C)c3ccccc3)CC2)c1C(=O)O (configuration not stated) | x | n | x | x | x | x
O=S(=O)(Nc1c(O)ccc2ccccc12)c1cccc2ccccc12 | n | n | n | n | 44 | n
O=C(COC(=O)c1cc(Cl)ccc1[N+](=O)[O-])Nc1cccc2ccccc12 | n | n | n | n | 47 | 34
COc1ccc2[nH]c3c(=O)n4c(nc3c2c1)SCCC4 | n | n | n | n | 40 | 39
CCCN(CC(=O)Nc1cc(Cl)cc(Cl)c1)CC(=O)Nc1ccc(F)c(F)c1F | n | n | n | n | 51.2 | n
CN(C)c1ccc(C(=S)N2CCN(c3ccccc3)CC2)cc1 | n | n | n | n | 46 | 36
CC(=O)N1CCOc2ccc(S(=O)(=O)NCc3ccc(Cl)cc3)cc21 | n | n | n | n | n | x
O=C(Cc1cccc(C(F)(F)F)c1)OCC(=O)N1CCN(S(=O)(=O)c2ccc(Cl)cc2)CC1 | n | n | n | n | 47.4 | n
Cc1nc(-c2ccccc2OC(F)(F)F)[nH]c(=O)c1Cl | n | n | n | n | n | x
COc1ccc(C(C)=O)cc1COC(=O)CCCN1C(=O)c2ccccc2C1=O | n | n | n | n | n | x
CCOc1ccc(N2C(=O)CC(N3CCN(c4ccc(Cl)cc4)CC3)C2=O)cc1 (configuration not stated) | n | n | n | n | 45 | n
Cc1ccc(S(=O)(=O)N(C)C)cc1NC(=O)CCNC(=O)c1ccccc1Cl | n | n | n | n | n | x
N/C(=N\OC(=O)CC(c1ccccc1)c1ccccc1)c1cccnc1 | n | n | n | n | 47 | 61
O=S(=O)(c1cccc(Cl)c1)N1CCN(S(=O)(=O)c2ccc3c(c2)OCCO3)CC1 | x | n | n | n | n | x
Cn1c(=O)n(C)c2cc([N+](=O)[O-])c(N3CCN(C(=O)c4cccc(F)c4)CC3)cc21 | n | n | n | n | n | x
Cc1ccc(S(=O)(=O)/N=S(/c2ccccc2)C(C)C)cc1 (configuration not stated) | n | n | n | n | n | x
Cc1cc(C)c2c(=O)n(CC(=O)Nc3cccc(F)c3)sc2n1 | n | n | n | n | n | x
Cn1c(=O)c2c(nc(SCC(=O)NCc3ccc4c(c3)OCO4)n2Cc2ccc(Cl)cc2)n(C)c1=O | n | x | n | n | 40.7 | n
CCCc1cc(=O)oc2cc(C)cc(OCC(=O)NCc3ccncc3)c12 | n | n | n | n | n | x
Cc1nn(-c2ccc3ccccc3c2)c(=O)c2ccccc12 | n | n | n | n | 40 | n
Cc1ccc(C)c(CNS(=O)(=O)c2c(C(=O)N3CCCC3)c(C)n(C)c2C)c1 | n | n | n | n | n | x
CCS(=O)(=O)c1ccc(OC)c(N=Nc2ccc(O)c3ncccc23)c1 | n | n | n | n | 40.7 | 37.6
CCn1c(=S)sc2c(=O)n(-c3ccccc3)c(SC)nc21 | n | n | n | n | 48 | 49
SMILES | Rce1 inh | PfHsp90 set2 | tim23-1 inh | TIM10 inh | tim10-1 inh | tim10-1 confirm
CC1C(=O)C(C)C(c2cccc(Br)c2)NC1c1cccc(Br)c1 (configuration not stated) | n | n | n | n | n | x
CN(C)c1ccc(C(=S)N2CCN(S(=O)(=O)c3ccccc3)CC2)cc1 | n | n | n | n | 40 | n
Cc1ccc(-n2c(CNC(=O)c3cccs3)nnc2SCC(=O)NO)cc1 | n | n | n | n | n | x
Cc1ccc(C)c(S(=O)(=O)NCc2ccc(C(=O)N3CCCCC3C)cc2)c1 (configuration not stated) | n | n | n | n | n | x
COCCCn1c(SCC(=O)N2CC(=O)Nc3ccccc32)nnc1-c1ccoc1C | n | n | n | n | n | x
CCN(CCO)C(=O)CC1C(=O)NCCN1Cc1c(F)cccc1Cl (configuration not stated) | n | n | n | n | n | x
N/C(=N\OC(=O)Cc1ccc(-c2ccccc2)cc1)c1cccnc1 | n | n | n | n | 47 | 39
Cc1cc(C)n(-c2cc(C(C)(C)C)nc3c(-c4ccc(Cl)cc4)cnn23)n1 | x | n | n | n | n | n
COc1ccc2sc(N(CCCN(C)C)C(=O)c3ccc(S(=O)(=O)N4CCCc5ccccc54)cc3)nc2c1 | n | x | n | n | 57 | 32
O=C(CCCN1C(=O)c2ccccc2C1=O)Nc1ccc(S(=O)(=O)N2CCCCC2)cc1 | n | n | n | n | 41 | 32
Clc1ccc(-c2nnc(Sc3nc4ccccc4o3)c3ccccc23)cc1 | n | n | n | n | 42 | n
COc1ccc(C2/C=C\CN(C(=O)c3ccc(C)cc3)CC(=O)N2Cc2ccc(F)cc2)cc1 (configuration not stated) | n | x | n | n | 40 | n
CC(C)C(C(=O)N1CCN(Cc2ccccc2)CC1)c1ccccc1 (configuration not stated) | n | n | n | n | 50 | 35
O=C(CCC(=O)Nc1ccccc1)NNS(=O)(=O)c1ccc(Cl)cc1 | n | n | n | n | n | x
COc1cc(/C=C(/C#N)C(=O)Nc2ccccc2)c(Br)cc1OCc1ccc(C(=O)O)cc1 | n | n | n | n | 43 | 40
Cc1noc(/C=C/c2ccccc2F)c1S(=O)(=O)N1CCC(C(=O)N2CCN(C)CC2)CC1 | n | n | n | n | 40 | n
Cc1c(C(=O)N2CCN(S(=O)(=O)c3cc(F)ccc3F)CC2)oc2ccccc12 | x | n | n | n | n | x
OC(c1ccccc1)c1ccncc1 (configuration not stated) | n | n | n | n | n | x
Cc1nn(Cc2ccc(Cl)cc2Cl)c(C)c1NC(=O)c1ccc(COc2cc(Cl)ccc2Cl)o1 | n | n | n | n | n | x
COC(=O)c1ccc(COc2ccccc2/C=C(\C#N)C(=O)Nc2c(C)cc(C)cc2C)cc1 | n | n | n | n | 47 | n
C/C(=N\NC(=O)COc1ccc(C(C)(C)C)cc1)c1ccc2c(c1)OCCO2 | n | n | n | n | 41 | n
CCc1cccc(C)c1NC(=O)CO/N=C(\N)CC(=O)NC1CCCCC1 | n | n | n | n | n | x
Cc1ccc2[nH]c3c(=O)n4c(nc3c2c1)SCC4 | n | n | n | n | 45 | n
COc1ccc(C(=O)O/N=C(\N)c2ccc(Br)cc2)cc1 | n | n | n | n | 43 | 53
Cc1cc2ccccc2n1CCNC(=O)C(C)Oc1ccccc1 (configuration not stated) | n | n | n | n | n | x
CCCCN(CC(O)COc1cccc(C)c1)CC(O)COc1cccc(C)c1 (configuration not stated) | n | n | n | n | n | x
CCCCOc1ccc(Cl)cc1Nc1nc(NCCO)nc(N2CCCC2)n1 | n | n | n | n | n | x
